An excerpt weighted towards active compounds, which were near 3.5% of everything screened.
MITF inh: human MITF inhibition, primary screen; O75030; inhibition, % at 2.6 µM; actives 0.91% (n = 650,000); AlphaScreen MITF homodimerization, bead proximity signal; in the data active = inhibition above about 50%;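 note: 0% = vehicle wells with protein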
FBW7 activator: activators of human E3 ligase FBW7; actives 0.13% (n = 650,000); AlphaScreen FBW7–phospho-cyclin E peptide binding, activator screen; normalized activity (activation), % at 26.1 µM; AID 1259310; in the data active = normalized activity above about 1.9%;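 note: purified mutant Fbw7 with reduced substrate affinity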
GPR151 ag: human GPR151 activation | actives 1% (n = 650,000) | Q8TDV0 | PathHunter beta-arrestin GPR151 cells, luminescence | activation, % at 11.2 µM; in the data active = activation above about 4.9%;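 note: 0% = median of compound wells and 100% = cells with positive control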
TEAD-YAP block: TEAD-YAP interaction inhibition; HEK-TIYL cells, TEAD-Gal4/YAP UAS-luciferase luminescence; inhibition, % at 9.12 µM; actives 1.4% (n = 640,000); in the data active = inhibition above about 32%;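 note: 0% = median of test compound wells and 100% = reference inhibitor wells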
GPR151 conf act: confirmation of human GPR151 activators; shares compounds with GPR151 ag; 6,700 tested, under 10 active; GPR151 PathHunter beta-arrestin cells, luminescence, 90 min; % of EA-reagent control over plate median; activation, % at 11.2 µM;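 active = mean percent activation across replicates above the confirmation screen cutoff of 4.91%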
GPR119 ag: counter-screen for GPR151 activators: effect on human GPR119; shares compounds with GPR151 ag; GPR119 PathHunter beta-arrestin cells, luminescence, 90 min; 0 = compound-well median, 100 = enzyme-acceptor control; activation, % at 11.2 µM; actives 0.3% (n = 6,700);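 active = mean percent activation in the counterscreen above 29.09%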;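 note: counterscreen on off-target GPR119 to flag nonselective hits from the GPR151 activator screen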
Target sequence (Q8TDV5 whole entry, looked up): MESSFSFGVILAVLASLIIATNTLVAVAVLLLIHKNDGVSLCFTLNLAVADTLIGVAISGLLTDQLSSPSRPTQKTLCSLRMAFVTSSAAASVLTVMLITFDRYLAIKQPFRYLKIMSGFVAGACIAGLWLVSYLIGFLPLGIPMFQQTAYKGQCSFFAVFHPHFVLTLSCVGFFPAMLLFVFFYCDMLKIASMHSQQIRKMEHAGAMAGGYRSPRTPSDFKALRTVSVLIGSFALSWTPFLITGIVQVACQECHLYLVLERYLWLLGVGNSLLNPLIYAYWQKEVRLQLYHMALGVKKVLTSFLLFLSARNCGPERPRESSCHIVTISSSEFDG
Numbers without * were called inactive; / = not tested or not shown; ! = not active in a repeat.

SMILES	MITF inh	FBW7 activator	GPR151 ag	TEAD-YAP block	GPR151 conf act	GPR119 ag
C/C(=N\NC(=O)c1nnn(-c2nonc2N)c1-c1ccccc1)c1ccc(O)cc1	0.7	-0.1	1.8	12.5	/	/
COCc1cc(C)nc(SCC(=O)O)c1C#N	0.7	-0.2	5.9*	6.1	-0.4	-9.6
O=C1NC(=O)C(=Cc2cc(Br)ccc2OCc2ccccc2F)C(=O)N1	1.7	0.0	13.7*	-10.4	-0.8	8.8
Cc1cccc2c(C(=O)NCc3ccccc3)cc(-c3ccccc3)nc12	7.1	0.0	3.4	-2.4	/	/
CC(Oc1ccc(Br)cc1)C(=O)O/N=C(\N)c1ccc([N+](=O)[O-])cc1 (centres undefined)	-15.3	-0.2	0.0	-7.5	/	/
Cc1cc(Cl)ccc1OCC(=O)NCC(=O)N/N=C/c1ccc(N(C)C)cc1	5.9	0.0	2.0	-7.6	/	/
COc1ccc(C2CNCC2c2nc3ccc(-c4cn[nH]c4)cc3[nH]2)cc1 (centres undefined)	-20.0	-0.1	6.0*	2.5	-0.5	-4.3
COc1cccc(OC)c1C(=O)NCc1nc(-c2ccc(Cl)cc2)no1	0.9	-0.2	8.0*	8.5	-0.2	-8.8
O=C(CSCc1ccc(Cl)cc1)NCCSCc1ccco1	5.4	0.0	7.8*	-3.1	-0.7	-15.8
Cc1ccccc1S(=O)(=O)Cc1ccc(C(=O)NC2CCCCC2)o1	6.1	-0.1	7.1*	12.9	-0.4	-8.8
O=C(N/N=C/c1ccc(F)cc1)c1ccccc1[N+](=O)[O-]	8.2	-0.1	7.0*	3.7	-0.6	-7.8
O=C(Cc1ccccc1F)N1CC[C@H]2[C@H](CCCN2Cc2cccn2-c2cccnc2)C1	-18.6	-0.2	0.2	0.0	/	/
C=CCN1C(=O)C2(/C(=C(\O)c3ccccc3)C(=O)C(=O)N2CCOC)c2ccccc21 (centres undefined)	-9.9	0.0	-0.8	-0.8	/	/
O=C(O)COc1ccc(NC(=O)C(c2ccccc2)c2ccccc2)cc1	10.2	0.1	4.9*	-10.3	-1.4	-12.7
CCCCC1(CCCC)NC(=S)N(c2ccc(C)cc2)N1	14.6	0.0	11.4*	-5.5	-1.1	-3.6
Cc1cc(C(=O)OCC(=O)Nc2ccc(C(N)=O)cc2)c(C)n1-c1ccccc1	-7.5	-0.2	1.1	7.8	/	/
CCOc1ccc(S(=O)(=O)NCC(c2ccco2)S(=O)(=O)c2ccc(C)cc2)cc1 (centres undefined)	11.2	0.3	8.4*	0.0	-1.3	-11.3
CC(=O)c1ccc(NC(=O)CSc2ccc3nnc(-c4ccc(F)cc4)n3n2)cc1	-3.4	0.0	-1.5	8.2	/	/
O=C1NC(=O)N(c2ccc(Cl)cc2)C(=O)/C1=C/c1cnc(-c2ccccc2)nc1	3.0	0.2	-0.2	-4.7	/	/
CNC(=S)N(Cc1ccccc1)Cc1ccc(OC)cc1	3.8	0.2	0.4	3.2	/	/
Cc1ccc(N(CC(=O)N(C)C)S(=O)(=O)c2ccccc2)cc1	1.7	-0.1	-1.5	19.4	/	/
COc1ccc(/C=C2\C(=O)Nc3ccc(Br)cc32)cc1	32.0	0.3	-1.7	-4.2	/	/
O=C(c1cccc(F)c1)N1CCN(Cc2ccccn2)CC1	43.2	-0.2	1.4	-5.2	/	/
COc1cc(OC)cc(C(=O)NCc2ccc(S(N)(=O)=O)cc2)c1	21.1	0.3	-2.2	6.2	/	/
Nc1ccc2c(c1)S(=O)(=O)c1cc(N)ccc1O2	2.7	-0.1	7.4*	-59.2	0.3	-5.9
SMILES	MITF inh	FBW7 activator	GPR151 ag	TEAD-YAP block	GPR151 conf act	GPR119 ag
CN1C(=O)CC(c2cn(Cc3ccccc3)c3ccccc23)C1=O (centres undefined)	-1.9	-0.2	2.2	-6.9	/	/
O=C(NCc1n[nH]c(=S)n1-c1cccc(C(F)(F)F)c1)c1ccc(S(=O)(=O)N2CCCCC2)cc1	8.4	0.0	5.4*	8.2	0.7	16.3
CN(C)c1ccc(/C=C/CN2CCCCCC2)cc1	29.6	0.1	4.9*	5.3	-0.7	-0.8
Cc1cc(NC(=O)C(N)=O)ccc1Br	3.1	0.0	5.0*	3.6	-0.2	4.0
CCC(C)NC(=O)C1=C(C)C(=O)OC12CCCCC2 (centres undefined)	2.8	-0.1	12.2*	1.2	-1.4	-6.0
O=C(NCCc1ccc(F)cc1)C(=O)Nc1cccc(Cl)c1	6.4	0.2	0.2	11.4	/	/
O=S(=O)(c1cccc(S(=O)(=O)N2CCOCC2)c1)c1ccc(Cl)c(Cl)c1	10.3	0.0	5.5*	5.2	0.5	12.9
Cc1csc(Sc2ccc(C(=O)NCC3CCCO3)cc2[N+](=O)[O-])n1 (centres undefined)	-12.1	-0.1	0.1	-6.4	/	/
COc1ccc(NC(=O)C(=O)NCCN2CCN(C(=O)c3c(F)cccc3F)CC2)cc1	11.3	0.4	5.8*	3.6	0.2	12.2
COc1cc(Nc2cc(-c3ccc(C(N)=O)cc3)nc(N)n2)cc(OC)c1OC	5.5	0.1	12.0*	-2.5	1.8	-3.4
Cc1c(Br)c(C(F)(F)F)nn1CC(=O)Nc1cccc(O)c1	-11.9	0.1	10.0*	-0.8	1.4	10.4
O=C(Nc1ccc(N2CCCCS2(=O)=O)cc1)c1ccccc1Cl	12.3	-0.1	0.3	-52.3	/	/
COc1ccc(CNC(=O)CCCc2ccccc2)cc1	-19.0	0.1	-0.6	-6.8	/	/
CC(=O)c1[nH]c(C)c(C(=O)Nc2ccc(C)cc2C)c1C	10.8	0.2	-0.1	-0.9	/	/
CCOC(=O)c1ccc(NC(=S)N2CCN(C(=O)OCC)CC2)cc1	6.2	-0.1	0.1	-6.7	/	/
COC(=O)c1ccccc1NC(=O)c1ccc(Cl)c(Cl)c1	-4.3	0.0	5.1*	12.1	0.1	-4.2
Cc1cc(C(=O)N/N=C/c2ccccc2F)n[nH]1	4.9	-0.1	9.8*	-44.6	-1.5	-8.8
CC(NC(=O)Nc1ccc(F)cc1F)c1ccc2c(c1)OCO2 (centres undefined)	7.2	0.0	7.2*	-4.6	0.7	0.1
CC(Cc1nnc(-c2ccccc2)n1N)C(=O)O (centres undefined)	5.8	0.0	9.8*	5.8	0.2	3.7
COc1ccc(Cn2cnc3sc4c(c3c2=O)CCC(N2CCSCC2)C4)cc1 (centres undefined)	14.4	-0.6	-0.2	-7.7	/	/
NNC(=O)c1ccc(S(=O)(=O)NCCCN2CCOCC2)cc1	-16.3	-0.3	-1.1	-10.8	/	/
CN(C)c1ccc(NC2=CC(=O)N(Cc3ccco3)C2=O)cc1	36.9	-0.4	5.1*	-0.9	-0.2	-9.2
O=C(CCCCCn1c(=S)[nH]c2ccc(Br)cc2c1=O)N1CCOCC1	-7.8	-0.2	0.1	-5.6	/	/
COc1ccccc1NC1CC(=O)N(c2cccc(Cl)c2)C1=O (centres undefined)	1.8	-0.1	9.1*	-9.2	-0.4	4.5
c1ccc(CNc2ccnc3c(-c4cc5ccccc5o4)cnn23)nc1	12.1	0.4	-1.0	-70.3	/	/
COc1ccc(C2CC(=O)C=C(Nc3ccc(Br)cc3)C2)cc1OC (centres undefined)	10.8	0.1	0.5	-5.8	/	/
